Our source for the log2 fold change values is the supplement of paper PMC10849652.

Targets with a hit are over-represented here; the source holds about 7,900 in all. About 0.6% of all pairs of compound and target were hits. A number with no mark means an inactive call.

What all share (assay): log2 fold change, soluble protein after heating vs DMSO (PISA); higher = thermal stabilisation; K562 cells, 10 uM, 30 min; active = over 0.2 and 3.5 SD of the protein, either way, in both replicates (recomputed)
Compound in experiment [1]: CC[C@@H]1C(=O)N(C)c2cnc(Nc3ccc(C(=O)NC4CCN(C)CC4)cc3OC)nc2N1C1CCCC1
In a few lines:
(§1)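 K562 cells at 2×10^6 cells/mL were exposed to 10 μM compound for 30 min, then aliquots were heated for 3 min across 48°C-58°C, pooled, and extracted in PBS containing 0.5% NP-40 at 4°C. The supernatant after 21,000xg for 90 min was taken as soluble protein and measured by TMTpro 16plex LC-MS/MS with channel sums equalised. Thermal stability is reported relative to control samples, with values from duplicates. Fold changes are given on a log2 scale.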

Compound in the next experiment: CC[C@@H]1C(=O)N(C)c2cnc(Nc3ccc(C(=O)N[C@H]4CC[C@H](N5CCN(CC6CC6)CC5)CC4)cc3OC)nc2N1C(C)C [volasertib]
In a few lines: as §1

Compound in experiment [2]: CN(C)CC(=O)Nc1ccc2[nH]c(=O)c3ccccc3c2c1
In outline:
as §1

Compound in experiment [3]: CN1C2=C(C3=C1C(=O)N(N=C3)CC4=CC(=CC=C4)N)SC(=C2)S(=O)C
In a few lines:
as §1

Compound in another experiment: CN1CCN(CCOc2cc(OC3CCOCC3)c3c(Nc4c(Cl)ccc5c4OCO5)ncnc3c2)CC1 [saracatinib]
In outline:
as §1

Compound in the next experiment: CN1CC[C@H](c2c(O)cc(O)c3c(=O)cc(-c4ccccc4Cl)oc23)[C@H](O)C1 [alvocidib]
In outline: as §1

Compound in a further experiment: CN1CCc2c(c3ccccc3n2Cc2ccc(C(=O)NO)cc2)C1 [Tubastatin A]
In outline: as §1

Compound in the next experiment: CNC(=O)c1ccc(Nc2ncc(C(F)(F)F)c(NCc3nccnc3N(C)S(C)(=O)=O)n2)cc1 [defactinib]
In outline:
as §1

Compound in the next experiment: CNCc1ccc(-c2[nH]c3cc(F)cc4c3c2CCNC4=O)cc1 [rucaparib]
In outline:
as §1

Compound in experiment [4]: CNc1nc(-c2ccc3c(N)n[nH]c3c2)cc(N2C[C@@H](C(=O)NC3CCCCC3)CC[C@H]2C)n1
In a few lines:
as §1

Compound in a further experiment: COC(=O)N[C@@H](C)CNc1nccc(-c2cn(C(C)C)nc2-c2cc(Cl)cc(NS(C)(=O)=O)c2F)n1 [encorafenib]
In outline: as §1

Compound in experiment [5]: COC(=O)[C@H](CCSC)NC(=O)C1=C(C=C(C=C1)NC[C@H](CS)N)C2=CC=CC=C2
In a few lines:
as §1

Compound in another experiment: CC[C@H](C)[C@@H](C(=O)N[C@@H]([C@@H](C)O)C(=O)N[C@@H](CC(C)C)C(=O)[C@]1(CO1)C)NC(=O)[C@H]([C@@H](C)CC)N(C)C(=O)C [epoxomicin]
In outline: as §1

Compound in experiment [6]: CCn1c(C(=O)N(C2CC2)C2CC2)cc2c3c(ncn3C)c(Nc3cc(C)n(C)n3)nc21
In a few lines:
as §1

Compound in the next experiment: CN1CCN(c2nc(C3=C(c4c[nH]c5ccccc45)C(=O)NC3=O)c3ccccc3n2)CC1 [sotrastaurin]
In outline:
as §1

Compound in experiment [7]: CNC(=O)C1=CC=CC=C1NC2=NC(=NC=C2Cl)NC3=C(C=C(C=C3)N4CCOCC4)OC
In outline:
as §1

Compound in a further experiment: CN(CCOC1=CC=C(C=C1)C[C@H]2C(=O)NC(=O)S2)C3=CC=CC=N3 (racemic) [rosiglitazone]
In a few lines:
as §1

Compound in experiment [8]: CC[C@H](C)N1C=C(C2=C(C=C(C=C21)C3=CN=C(C=C3)N4CCNCC4)C(=O)NCC5=C(C=C(NC5=O)C)C)C
In outline: as §1

Compound in experiment [9]: CCn1cc(-c2ccnc3[nH]c(-c4cccc(CN(C)C)c4)cc23)c(-c2ccc(NC(=O)N(C)C)cc2)n1
In a few lines: as §1

Compound in experiment [10]: CN1CCC(CNc2ccc3ncc(-c4cccc(OC(F)(F)F)c4)n3n2)CC1
In outline: as §1

Sequence of UniProt Q9UHX1 (Q9UHX1 whole entry, looked up): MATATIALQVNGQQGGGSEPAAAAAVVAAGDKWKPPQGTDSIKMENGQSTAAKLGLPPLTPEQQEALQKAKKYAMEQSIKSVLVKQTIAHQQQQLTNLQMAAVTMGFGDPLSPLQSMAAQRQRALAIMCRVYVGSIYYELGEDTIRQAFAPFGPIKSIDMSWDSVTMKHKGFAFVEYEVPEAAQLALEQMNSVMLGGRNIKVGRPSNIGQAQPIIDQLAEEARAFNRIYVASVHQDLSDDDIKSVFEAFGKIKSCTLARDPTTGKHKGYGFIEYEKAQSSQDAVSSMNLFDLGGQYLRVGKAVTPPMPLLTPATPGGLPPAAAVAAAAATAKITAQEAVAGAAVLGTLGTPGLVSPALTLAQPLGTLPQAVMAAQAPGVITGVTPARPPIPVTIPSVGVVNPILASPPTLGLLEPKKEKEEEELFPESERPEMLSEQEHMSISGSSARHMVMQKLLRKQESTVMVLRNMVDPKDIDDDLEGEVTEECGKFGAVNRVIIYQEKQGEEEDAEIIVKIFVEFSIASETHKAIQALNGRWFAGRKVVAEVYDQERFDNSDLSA
Sequence of UniProt Q16513 (Q16513 whole entry, looked up): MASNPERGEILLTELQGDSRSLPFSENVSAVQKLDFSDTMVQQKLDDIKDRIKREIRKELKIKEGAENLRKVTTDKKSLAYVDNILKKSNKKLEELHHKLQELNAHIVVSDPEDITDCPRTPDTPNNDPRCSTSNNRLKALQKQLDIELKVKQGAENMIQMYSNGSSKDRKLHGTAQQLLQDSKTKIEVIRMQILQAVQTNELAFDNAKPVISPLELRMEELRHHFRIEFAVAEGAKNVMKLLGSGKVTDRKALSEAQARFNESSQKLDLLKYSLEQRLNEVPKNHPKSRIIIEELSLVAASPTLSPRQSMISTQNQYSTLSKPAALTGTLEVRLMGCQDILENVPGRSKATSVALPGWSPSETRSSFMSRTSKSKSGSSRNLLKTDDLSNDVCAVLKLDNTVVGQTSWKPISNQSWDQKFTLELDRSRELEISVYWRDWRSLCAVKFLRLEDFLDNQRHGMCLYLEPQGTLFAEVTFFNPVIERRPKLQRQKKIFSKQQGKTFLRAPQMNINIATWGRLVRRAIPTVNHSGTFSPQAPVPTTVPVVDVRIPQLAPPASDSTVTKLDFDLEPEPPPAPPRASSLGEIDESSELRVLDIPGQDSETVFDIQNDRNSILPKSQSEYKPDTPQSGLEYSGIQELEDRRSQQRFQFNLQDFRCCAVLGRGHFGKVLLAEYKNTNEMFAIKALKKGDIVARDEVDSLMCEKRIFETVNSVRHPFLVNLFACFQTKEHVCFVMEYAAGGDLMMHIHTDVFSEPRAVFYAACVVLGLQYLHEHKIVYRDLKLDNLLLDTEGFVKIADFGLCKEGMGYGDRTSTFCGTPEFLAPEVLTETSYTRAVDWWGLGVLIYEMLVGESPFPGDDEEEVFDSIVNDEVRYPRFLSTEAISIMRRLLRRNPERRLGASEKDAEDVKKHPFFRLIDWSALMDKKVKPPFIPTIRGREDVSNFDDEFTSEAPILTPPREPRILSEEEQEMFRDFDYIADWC
Sequence of UniProt Q14671 (Q14671 whole entry, looked up): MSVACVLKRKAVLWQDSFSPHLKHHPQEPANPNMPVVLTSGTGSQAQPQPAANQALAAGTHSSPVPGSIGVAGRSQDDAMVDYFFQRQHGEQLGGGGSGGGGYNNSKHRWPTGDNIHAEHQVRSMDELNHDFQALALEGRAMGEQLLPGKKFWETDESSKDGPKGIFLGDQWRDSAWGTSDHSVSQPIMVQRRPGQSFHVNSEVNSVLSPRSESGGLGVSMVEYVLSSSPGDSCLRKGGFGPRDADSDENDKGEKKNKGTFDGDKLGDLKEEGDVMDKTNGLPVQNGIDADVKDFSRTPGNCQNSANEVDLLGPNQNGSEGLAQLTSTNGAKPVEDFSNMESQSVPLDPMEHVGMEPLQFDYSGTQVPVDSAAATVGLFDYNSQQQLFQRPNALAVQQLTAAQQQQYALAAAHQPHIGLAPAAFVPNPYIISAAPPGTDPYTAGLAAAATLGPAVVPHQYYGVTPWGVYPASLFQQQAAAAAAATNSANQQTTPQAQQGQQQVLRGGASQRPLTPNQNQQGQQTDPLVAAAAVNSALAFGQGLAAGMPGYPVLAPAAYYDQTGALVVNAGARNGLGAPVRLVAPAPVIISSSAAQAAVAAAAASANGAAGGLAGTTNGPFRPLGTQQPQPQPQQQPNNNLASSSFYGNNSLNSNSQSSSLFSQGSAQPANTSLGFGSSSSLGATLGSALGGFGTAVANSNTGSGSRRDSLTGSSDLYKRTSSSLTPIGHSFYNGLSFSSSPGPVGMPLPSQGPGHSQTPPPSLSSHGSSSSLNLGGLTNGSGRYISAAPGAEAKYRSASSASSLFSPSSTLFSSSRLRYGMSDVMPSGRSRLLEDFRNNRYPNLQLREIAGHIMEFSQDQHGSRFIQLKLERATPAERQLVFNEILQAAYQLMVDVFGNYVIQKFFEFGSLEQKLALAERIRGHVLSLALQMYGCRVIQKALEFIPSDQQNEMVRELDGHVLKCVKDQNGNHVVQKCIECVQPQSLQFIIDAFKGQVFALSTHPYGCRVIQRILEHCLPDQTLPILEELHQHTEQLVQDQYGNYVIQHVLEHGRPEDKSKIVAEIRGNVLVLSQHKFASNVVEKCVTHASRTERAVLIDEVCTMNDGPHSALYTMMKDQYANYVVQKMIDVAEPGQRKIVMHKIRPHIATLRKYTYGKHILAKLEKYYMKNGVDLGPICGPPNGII
Sequence of UniProt Q14289 (Q14289 whole entry, looked up): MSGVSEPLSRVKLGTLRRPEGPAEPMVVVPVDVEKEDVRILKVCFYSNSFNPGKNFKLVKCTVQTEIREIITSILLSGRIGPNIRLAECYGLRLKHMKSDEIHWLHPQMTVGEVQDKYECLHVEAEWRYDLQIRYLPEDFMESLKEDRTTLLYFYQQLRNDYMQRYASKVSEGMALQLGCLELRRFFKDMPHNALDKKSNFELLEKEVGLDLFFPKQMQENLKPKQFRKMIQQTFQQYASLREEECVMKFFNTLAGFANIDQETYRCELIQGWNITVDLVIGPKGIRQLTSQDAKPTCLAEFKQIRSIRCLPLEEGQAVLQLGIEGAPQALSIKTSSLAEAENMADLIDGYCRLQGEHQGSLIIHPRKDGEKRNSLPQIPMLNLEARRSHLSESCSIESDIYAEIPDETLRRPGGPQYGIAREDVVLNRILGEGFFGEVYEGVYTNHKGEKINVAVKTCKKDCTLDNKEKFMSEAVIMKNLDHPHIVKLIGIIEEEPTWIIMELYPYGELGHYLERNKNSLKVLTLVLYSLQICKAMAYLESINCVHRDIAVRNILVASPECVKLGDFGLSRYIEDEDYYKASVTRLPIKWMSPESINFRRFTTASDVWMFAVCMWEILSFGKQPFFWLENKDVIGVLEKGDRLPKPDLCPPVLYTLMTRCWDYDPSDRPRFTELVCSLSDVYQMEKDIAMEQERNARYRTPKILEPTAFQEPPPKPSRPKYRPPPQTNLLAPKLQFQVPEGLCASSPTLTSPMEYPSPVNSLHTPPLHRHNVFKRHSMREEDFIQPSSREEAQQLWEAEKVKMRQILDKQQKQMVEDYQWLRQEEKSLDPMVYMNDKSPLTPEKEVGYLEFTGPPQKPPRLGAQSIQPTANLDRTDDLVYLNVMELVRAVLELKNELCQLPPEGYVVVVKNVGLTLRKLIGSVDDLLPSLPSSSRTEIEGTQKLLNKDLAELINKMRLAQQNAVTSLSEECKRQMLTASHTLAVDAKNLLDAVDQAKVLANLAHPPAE
Sequence of UniProt P27815 (P27815 whole entry, looked up): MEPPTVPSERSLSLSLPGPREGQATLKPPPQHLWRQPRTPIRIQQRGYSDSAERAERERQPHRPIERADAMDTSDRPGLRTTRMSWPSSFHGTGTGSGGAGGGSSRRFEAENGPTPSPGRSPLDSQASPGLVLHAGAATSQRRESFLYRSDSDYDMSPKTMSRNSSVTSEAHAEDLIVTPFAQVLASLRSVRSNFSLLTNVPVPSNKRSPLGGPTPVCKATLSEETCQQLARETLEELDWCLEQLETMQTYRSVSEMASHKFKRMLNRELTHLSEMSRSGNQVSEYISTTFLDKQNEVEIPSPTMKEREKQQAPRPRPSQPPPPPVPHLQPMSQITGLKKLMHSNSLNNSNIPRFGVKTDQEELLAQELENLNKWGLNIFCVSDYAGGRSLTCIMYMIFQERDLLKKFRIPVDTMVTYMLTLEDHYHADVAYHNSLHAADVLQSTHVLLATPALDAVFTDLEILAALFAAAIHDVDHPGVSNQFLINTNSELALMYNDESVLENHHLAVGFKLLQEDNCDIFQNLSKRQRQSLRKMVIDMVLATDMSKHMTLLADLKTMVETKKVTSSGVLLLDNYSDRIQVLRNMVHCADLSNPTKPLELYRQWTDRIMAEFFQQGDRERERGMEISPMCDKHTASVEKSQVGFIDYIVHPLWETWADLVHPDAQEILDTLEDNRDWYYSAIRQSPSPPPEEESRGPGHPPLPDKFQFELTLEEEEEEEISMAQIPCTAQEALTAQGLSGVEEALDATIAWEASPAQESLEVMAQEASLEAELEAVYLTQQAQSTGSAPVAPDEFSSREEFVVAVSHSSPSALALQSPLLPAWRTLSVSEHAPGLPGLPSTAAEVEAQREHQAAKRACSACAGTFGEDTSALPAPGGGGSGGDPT
Sequence of UniProt O43924 (O43924 whole entry, looked up): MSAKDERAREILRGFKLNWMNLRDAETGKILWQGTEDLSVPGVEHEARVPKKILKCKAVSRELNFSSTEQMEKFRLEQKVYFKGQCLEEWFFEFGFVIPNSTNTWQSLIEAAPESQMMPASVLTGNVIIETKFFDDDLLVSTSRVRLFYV
Sequence of UniProt Q68D20 (Q68D20 whole entry, looked up): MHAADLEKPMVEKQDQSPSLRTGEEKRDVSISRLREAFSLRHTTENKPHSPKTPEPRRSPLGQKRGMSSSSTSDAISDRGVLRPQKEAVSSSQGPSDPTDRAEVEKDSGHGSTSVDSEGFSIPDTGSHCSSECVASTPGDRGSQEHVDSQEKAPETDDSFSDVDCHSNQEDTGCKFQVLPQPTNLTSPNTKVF

As to PSMA3 (UniProt H0YJ03), the log2 fold change in experiment [1] is 0.115; in the experiment with volasertib, 0.076; in experiment [2], -0.04; in [3], 0.027; in the experiment with saracatinib, -0.185; with alvocidib it was 0.073. Also, the log2 fold change is 0.314 with Tubastatin A; -0.023 with defactinib; 0.151 with rucaparib; 0.067 in experiment [4]; -0.142 in the experiment with encorafenib; 0.087 in experiment [5].

As to PEX5 isoform 4 (UniProt P50542), the log2 fold change was 0.2 with epoxomicin; 0.096 in [6]; -0.017 in experiment [2]; 0.366 in experiment [3]; -0.425 with saracatinib; -0.207 with sotrastaurin. Also, the log2 fold change with alvocidib was -0.088; in the experiment with Tubastatin A, 0.077; in experiment [7] it was 0.178; with defactinib, 0.006; in experiment [4], 0.182; in experiment [5] it was -0.097.

On to PUF60 isoform 2 (UniProt Q9UHX1), for which the log2 fold change with volasertib was -0.372; in [2], 0.067; with rosiglitazone, -0.011; in experiment [3], -0.259; with saracatinib, 0.107; with alvocidib, -0.306. The log2 fold change is 0.202 with Tubastatin A, -0.165 with defactinib, -0.403 in experiment [4] and -0.089 in experiment [5].

With PDE4A (UniProt P27815), the log2 fold change with volasertib was -0.331; with epoxomicin, -0.124; in experiment [6], 0.099; in experiment [2], 0.082; in the experiment with rosiglitazone, 0.078; in the experiment with alvocidib, -0.263. Moreover, the log2 fold change with Tubastatin A is 0.054; in experiment [7] it was 0.017; in the experiment with defactinib, -0.145; in [5] it was -0.018.

For the target PRKX (UniProt P51817), the results for the log2 fold change (in [6]; with rosiglitazone; in experiment [7]) were -0.019, 0.191 and -0.139, respectively.

Regarding PHRF1 (UniProt Q9P1Y6), the values for the log2 fold change (with volasertib; in experiment [6]; in experiment [7]) were 0.373, 0.035 and -0.022, respectively.

With PCBP2 (UniProt F8VZX2), the log2 fold change in [8] was 0.075; in experiment [6] it was 0.073; in the experiment with rosiglitazone, 0.065; in experiment [3], 0.098; with saracatinib it was 0.009; with alvocidib, -0.3. The log2 fold change was 0.06 in experiment [7] and 0.084 in experiment [4].

For PTK2B (UniProt Q14289), the log2 fold change with volasertib is -1.28 (active); in [8], -0.244; in the experiment with epoxomicin, -0.012; in [6], -0.198; in [9], -0.141; in [2], 0.017. Besides, the log2 fold change is 0.165 in the experiment with rosiglitazone; 0.082 in [3]; -0.051 in experiment [10]; 0.163 in the experiment with saracatinib; -0.104 with sotrastaurin; 0.078 with Tubastatin A. Moreover, the log2 fold change in experiment [7] is 0.309; with defactinib, 0.36; in [4], -0.034; in [5], -0.155.

Consider PDE4DIP (UniProt E9PS60), for which the log2 fold change is 0.047 in experiment [1]; -0.072 in experiment [6]; 0.095 in [2]; 0.095 in the experiment with alvocidib; -0.196 in [7]; 0.095 in the experiment with defactinib. The log2 fold change with rucaparib was 0.172; in the experiment with encorafenib, 0.125; in experiment [5] it was 0.032.

On to PUM1 (UniProt Q14671), for which the log2 fold change in experiment [6] was -0.01; in experiment [9], -0.084; in [3], 0.078; in experiment [10] it was -0.026; with saracatinib, -0.155; in the experiment with alvocidib, -0.083. For the same target, the log2 fold change with Tubastatin A is 0; in experiment [7] it was -0.348; in [4], -0.232.

Consider PKN2 (UniProt Q16513), for which the log2 fold change was -0.135 in the experiment with volasertib; 0.159 in [8]; -0.027 with epoxomicin; -0.197 in [6]; -0.046 in [9]; 0.009 in [2]. For the same target, the log2 fold change with rosiglitazone was 0.026; in experiment [3], 0.027; in [10] it was -0.288 (active); with saracatinib it was -0.059; with alvocidib, -0.159; in the experiment with Tubastatin A, 0.025. The log2 fold change in experiment [7] is 0.037; in the experiment with defactinib, -0.099; with rucaparib, -0.039; in [4], -0.037; with encorafenib, 0.024; in [5], -0.05.

Turning to PPP1R12B isoform 6 (UniProt O60237), the log2 fold change in experiment [8] was 0.088; in [6] it was -0.11; with rosiglitazone it was 0.006; in experiment [7], 0.

Take PMS2CL (UniProt Q68D20): the log2 fold change in [8] was -0.126; in the experiment with epoxomicin it was 0.126.

As to PSMC3 (UniProt E9PLG2), the log2 fold change was -0.273 with epoxomicin; -0.238 in experiment [2]; 0.043 in the experiment with rosiglitazone; 0.046 in experiment [3]; -0.197 in the experiment with saracatinib; 0.081 with sotrastaurin. The log2 fold change with Tubastatin A was 0.079; in the experiment with defactinib, 0.172; in [4], -0.252; in [5], -0.026.

Consider PSMC1 (UniProt G3V4X1), for which the log2 fold change with volasertib is 0.141; in experiment [8] it was -0.01; in [6], -0.135; in experiment [9], 0.108; in [10], -0.282; with alvocidib it was 0.031. Besides, the log2 fold change in experiment [7] was -0.011.

PDE6D (UniProt O43924): the log2 fold change is -0.179 in [8]; 0.105 with epoxomicin; 0.26 in [6]; -0.29 in experiment [9]; 0.05 in [2]; -0.054 in the experiment with rosiglitazone. Also, the log2 fold change was -0.096 in [3]; 0.061 in [10]; -0.074 with saracatinib; 0.035 with sotrastaurin; -0.051 in the experiment with alvocidib; 0.029 in the experiment with Tubastatin A. In addition, the log2 fold change in experiment [7] is -0.102; with defactinib it was -0.043; in [4], 0.119; in experiment [5] it was 0.068.
